This is an account of results in article PMC7862700, “An all-to-all approach to the identification of sequence-specific readers for epigenetic DNA modifications on cytosine”.

Holding throughout (test): DAPPL (digital affinity profiling via proximity ligation, sequencing); 10 mM Tris-HCl pH 7.5, 50 mM NaCl, 1 mM DTT, 4% glycerol, room temperature, 30 min; GST-TFs on glutathione beads, 16-mer random dsDNA library, 0.1% formaldehyde crosslink after washing; high values mean tight binding
Common to all, as to settings: protein: recombinant; tags: N-terminal GST; dsDNA, one strand shown

One test has as its target T1, FLI1 (Homo sapiens, UniProt Q01543 1-452).
T1 sequence: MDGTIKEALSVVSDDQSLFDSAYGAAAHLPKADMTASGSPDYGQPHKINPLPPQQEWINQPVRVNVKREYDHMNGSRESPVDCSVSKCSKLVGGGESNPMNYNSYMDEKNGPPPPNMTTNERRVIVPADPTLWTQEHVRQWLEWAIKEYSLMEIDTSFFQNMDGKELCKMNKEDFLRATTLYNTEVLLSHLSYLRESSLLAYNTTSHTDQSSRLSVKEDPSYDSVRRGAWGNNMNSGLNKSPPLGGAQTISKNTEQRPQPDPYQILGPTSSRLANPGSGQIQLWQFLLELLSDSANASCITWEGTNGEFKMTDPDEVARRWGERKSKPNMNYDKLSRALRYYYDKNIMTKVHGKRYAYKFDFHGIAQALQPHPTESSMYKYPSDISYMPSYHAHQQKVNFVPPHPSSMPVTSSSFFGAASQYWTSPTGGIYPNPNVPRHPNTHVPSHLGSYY
The gist of the method:
(§1)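 Beads coated with glutathione captured GST-fused human transcription factors that had been expressed in yeast, and the factors were then given DNA barcodes and pooled with a tag-only sample. The pools were incubated with 200 nmole of a random double-stranded 16-mer DNA library in Tris/NaCl/DTT/glycerol buffer for 30 min at room temperature, washed, crosslinked with 0.1% formaldehyde and proximity-ligated with BsaI/T4 ligase at 37 °C for 1 h. PCR amplification and Illumina NextSeq500 sequencing came last. Binding signal is each hexamer's read frequency for a factor divided by its frequency for the tag-only sample.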

In the next test the target is T2, ELK1 (Homo sapiens, UniProt P19419 1-428).
T2 sequence: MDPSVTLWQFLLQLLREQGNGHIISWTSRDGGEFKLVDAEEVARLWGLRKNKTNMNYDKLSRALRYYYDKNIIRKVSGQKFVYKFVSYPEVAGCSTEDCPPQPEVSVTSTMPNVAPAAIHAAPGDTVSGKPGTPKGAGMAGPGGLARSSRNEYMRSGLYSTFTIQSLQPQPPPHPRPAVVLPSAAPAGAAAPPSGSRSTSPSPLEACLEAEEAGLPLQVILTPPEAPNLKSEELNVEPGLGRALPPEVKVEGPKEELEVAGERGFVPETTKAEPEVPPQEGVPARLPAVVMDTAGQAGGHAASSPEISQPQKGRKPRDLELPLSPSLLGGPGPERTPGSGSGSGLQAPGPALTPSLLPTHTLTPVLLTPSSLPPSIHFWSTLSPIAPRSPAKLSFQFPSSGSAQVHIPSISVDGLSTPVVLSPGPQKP
The gist of the method: as §1

Another test deals with T3, GABPA (Homo sapiens, UniProt Q06546 1-454).
T3 sequence: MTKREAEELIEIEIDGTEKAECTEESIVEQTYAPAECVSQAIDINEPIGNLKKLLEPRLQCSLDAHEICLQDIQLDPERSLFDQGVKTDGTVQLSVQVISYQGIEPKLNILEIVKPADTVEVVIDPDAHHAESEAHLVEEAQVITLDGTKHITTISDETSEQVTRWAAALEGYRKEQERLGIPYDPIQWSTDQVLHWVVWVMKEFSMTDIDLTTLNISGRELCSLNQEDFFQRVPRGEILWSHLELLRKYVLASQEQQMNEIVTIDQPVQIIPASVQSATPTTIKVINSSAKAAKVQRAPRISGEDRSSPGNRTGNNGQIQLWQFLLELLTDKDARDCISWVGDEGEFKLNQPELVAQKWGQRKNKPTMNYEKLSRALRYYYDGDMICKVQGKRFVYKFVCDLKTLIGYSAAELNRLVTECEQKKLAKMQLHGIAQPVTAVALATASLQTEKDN
The gist of the method:
as §1

The next test has as its target T4, ERG (Homo sapiens, UniProt P11308 1-479).
T4 sequence: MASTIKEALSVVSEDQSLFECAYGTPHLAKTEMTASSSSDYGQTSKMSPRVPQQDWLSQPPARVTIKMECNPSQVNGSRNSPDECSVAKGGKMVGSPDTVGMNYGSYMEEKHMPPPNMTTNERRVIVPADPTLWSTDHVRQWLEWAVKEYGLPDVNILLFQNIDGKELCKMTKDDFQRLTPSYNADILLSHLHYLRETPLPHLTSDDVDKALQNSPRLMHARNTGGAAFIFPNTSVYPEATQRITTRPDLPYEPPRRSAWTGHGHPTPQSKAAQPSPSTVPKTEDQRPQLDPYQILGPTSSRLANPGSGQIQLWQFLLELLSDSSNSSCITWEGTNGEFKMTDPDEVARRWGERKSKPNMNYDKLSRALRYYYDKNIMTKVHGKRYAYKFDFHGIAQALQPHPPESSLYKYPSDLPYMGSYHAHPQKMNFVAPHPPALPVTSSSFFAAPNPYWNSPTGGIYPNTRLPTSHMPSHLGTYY
In a few lines: as §1

For a further test, the target named is ELF1 (Homo sapiens, UniProt P32519 1-619). In a few lines:
as §1

Another test has as its target T5, EHF (Homo sapiens, UniProt Q9NZC4 1-300).
T5 sequence: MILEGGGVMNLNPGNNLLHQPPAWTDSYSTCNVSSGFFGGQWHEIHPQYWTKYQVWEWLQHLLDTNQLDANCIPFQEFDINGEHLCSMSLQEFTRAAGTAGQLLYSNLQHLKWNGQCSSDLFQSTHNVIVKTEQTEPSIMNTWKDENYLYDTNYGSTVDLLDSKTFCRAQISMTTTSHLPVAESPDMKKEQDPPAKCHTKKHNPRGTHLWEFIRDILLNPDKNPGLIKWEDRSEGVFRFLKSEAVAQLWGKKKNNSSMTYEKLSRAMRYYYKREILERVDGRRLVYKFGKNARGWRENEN
The gist of the method:
as §1

A further test addresses SPI1 (Homo sapiens, UniProt P17947 1-270). The gist of the method:
as §1

A further test addresses SPIB (Homo sapiens, UniProt Q01892 1-262). In a few lines: as §1
Another test addresses T6, ELK3 (Homo sapiens, UniProt P41970 1-407).
T6 sequence: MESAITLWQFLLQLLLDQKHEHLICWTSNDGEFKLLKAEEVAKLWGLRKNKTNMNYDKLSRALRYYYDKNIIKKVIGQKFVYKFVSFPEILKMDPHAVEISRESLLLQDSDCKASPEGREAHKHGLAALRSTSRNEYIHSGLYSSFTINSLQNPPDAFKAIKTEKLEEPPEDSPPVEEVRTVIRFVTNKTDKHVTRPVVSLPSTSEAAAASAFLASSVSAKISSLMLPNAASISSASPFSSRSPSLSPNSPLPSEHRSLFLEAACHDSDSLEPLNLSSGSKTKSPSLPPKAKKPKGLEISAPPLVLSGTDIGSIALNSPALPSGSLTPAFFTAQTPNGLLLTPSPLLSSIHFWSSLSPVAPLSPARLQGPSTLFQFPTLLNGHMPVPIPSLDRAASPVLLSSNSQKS
The gist of the method:
as §1

Chain of ELF1 (P32519 whole entry): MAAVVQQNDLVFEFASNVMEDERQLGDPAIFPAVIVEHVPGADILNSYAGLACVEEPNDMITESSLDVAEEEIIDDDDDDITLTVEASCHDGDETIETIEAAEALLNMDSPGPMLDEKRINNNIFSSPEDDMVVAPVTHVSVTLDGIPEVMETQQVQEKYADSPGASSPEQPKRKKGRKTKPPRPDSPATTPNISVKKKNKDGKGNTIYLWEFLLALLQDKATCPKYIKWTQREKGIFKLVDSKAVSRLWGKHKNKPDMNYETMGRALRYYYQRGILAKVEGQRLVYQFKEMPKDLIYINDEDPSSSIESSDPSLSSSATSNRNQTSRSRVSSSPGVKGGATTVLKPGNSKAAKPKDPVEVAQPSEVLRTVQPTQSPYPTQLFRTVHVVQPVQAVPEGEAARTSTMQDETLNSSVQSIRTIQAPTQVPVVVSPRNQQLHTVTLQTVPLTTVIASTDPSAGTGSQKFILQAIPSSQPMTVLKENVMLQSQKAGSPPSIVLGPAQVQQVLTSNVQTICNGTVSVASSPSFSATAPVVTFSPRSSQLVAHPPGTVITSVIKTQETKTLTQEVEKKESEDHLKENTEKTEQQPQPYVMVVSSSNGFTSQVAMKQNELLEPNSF
Chain of SPIB (Q01892 whole entry): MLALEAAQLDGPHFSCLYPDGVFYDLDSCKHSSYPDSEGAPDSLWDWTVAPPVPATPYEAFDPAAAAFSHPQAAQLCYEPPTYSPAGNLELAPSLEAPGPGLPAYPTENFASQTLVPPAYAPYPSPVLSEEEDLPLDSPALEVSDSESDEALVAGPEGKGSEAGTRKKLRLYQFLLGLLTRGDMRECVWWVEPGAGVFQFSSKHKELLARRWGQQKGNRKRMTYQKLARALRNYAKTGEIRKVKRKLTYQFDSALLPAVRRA

Take CGTTTC: the binding signal with FLI1 is 1.76 fold enrichment (6-mer frequency, TF over GST control); with ELK1, 1.68 fold enrichment (6-mer frequency, TF over GST control); with GABPA, 1.69 fold enrichment (6-mer frequency, TF over GST control); in the test with ERG it was 1.98 fold enrichment (6-mer frequency, TF over GST control); in the test with ELF1, 1.71 fold enrichment (6-mer frequency, TF over GST control); in the test with EHF it was 1.83 fold enrichment (6-mer frequency, TF over GST control). The binding signal was 1.79 fold enrichment (6-mer frequency, TF over GST control) in the test with SPI1; 1.75 fold enrichment (6-mer frequency, TF over GST control) with SPIB; 1.72 fold enrichment (6-mer frequency, TF over GST control) in the test with ELK3.

In the case of TTCCCG, the binding signal was 1.8 fold enrichment (6-mer frequency, TF over GST control) with FLI1; 1.73 fold enrichment (6-mer frequency, TF over GST control) in the test with ELK1; 1.93 fold enrichment (6-mer frequency, TF over GST control) in the test with GABPA; 2.03 fold enrichment (6-mer frequency, TF over GST control) with ERG; 1.82 fold enrichment (6-mer frequency, TF over GST control) with ELF1; 1.98 fold enrichment (6-mer frequency, TF over GST control) with EHF. Further, the binding signal with SPI1 is 2.02 fold enrichment (6-mer frequency, TF over GST control); with SPIB, 2.17 fold enrichment (6-mer frequency, TF over GST control); in the test with ELK3, 1.78 fold enrichment (6-mer frequency, TF over GST control).

For CATCCT, the binding signal is 1.68 fold enrichment (6-mer frequency, TF over GST control) with FLI1; 1.65 fold enrichment (6-mer frequency, TF over GST control) with ELK1; 1.51 fold enrichment (6-mer frequency, TF over GST control) with GABPA; 1.75 fold enrichment (6-mer frequency, TF over GST control) in the test with ERG; 1.64 fold enrichment (6-mer frequency, TF over GST control) with ELF1; 1.62 fold enrichment (6-mer frequency, TF over GST control) with EHF. The binding signal with SPI1 is 1.59 fold enrichment (6-mer frequency, TF over GST control); in the test with SPIB it was 1.7 fold enrichment (6-mer frequency, TF over GST control); with ELK3 it was 1.68 fold enrichment (6-mer frequency, TF over GST control).

ACACTT: the binding signal in the test with FLI1 is 1.63 fold enrichment (6-mer frequency, TF over GST control); with ELK1 it was 1.7 fold enrichment (6-mer frequency, TF over GST control); in the test with GABPA it was 1.53 fold enrichment (6-mer frequency, TF over GST control); with ERG it was 1.8 fold enrichment (6-mer frequency, TF over GST control); in the test with ELF1, 1.69 fold enrichment (6-mer frequency, TF over GST control); with EHF, 1.66 fold enrichment (6-mer frequency, TF over GST control). The binding signal was 1.95 fold enrichment (6-mer frequency, TF over GST control) in the test with SPI1; 1.67 fold enrichment (6-mer frequency, TF over GST control) with SPIB; 1.74 fold enrichment (6-mer frequency, TF over GST control) with ELK3.

Regarding TATTGT, the binding signal in the test with FLI1 is 1.27 fold enrichment (6-mer frequency, TF over GST control); with ELK1, 1.32 fold enrichment (6-mer frequency, TF over GST control); with GABPA it was 1.29 fold enrichment (6-mer frequency, TF over GST control); with ERG it was 1.3 fold enrichment (6-mer frequency, TF over GST control); with ELF1, 1.28 fold enrichment (6-mer frequency, TF over GST control); with EHF it was 1.23 fold enrichment (6-mer frequency, TF over GST control). Also, the binding signal is 1.19 fold enrichment (6-mer frequency, TF over GST control) in the test with SPI1; 1.28 fold enrichment (6-mer frequency, TF over GST control) with SPIB; 1.53 fold enrichment (6-mer frequency, TF over GST control) in the test with ELK3.

For the sequence TAATAG, the binding signal with FLI1 is 1.24 fold enrichment (6-mer frequency, TF over GST control); with ELK1, 1.15 fold enrichment (6-mer frequency, TF over GST control); in the test with GABPA it was 1.09 fold enrichment (6-mer frequency, TF over GST control); in the test with ERG it was 1.11 fold enrichment (6-mer frequency, TF over GST control); with ELF1 it was 1.2 fold enrichment (6-mer frequency, TF over GST control); with EHF, 1.25 fold enrichment (6-mer frequency, TF over GST control). The binding signal in the test with SPI1 is 1.2 fold enrichment (6-mer frequency, TF over GST control); with SPIB it was 1.29 fold enrichment (6-mer frequency, TF over GST control); with ELK3, 1.06 fold enrichment (6-mer frequency, TF over GST control).

For CTCCGG, the binding signal is 1.45 fold enrichment (6-mer frequency, TF over GST control) in the test with FLI1; 1.58 fold enrichment (6-mer frequency, TF over GST control) with ELK1; 1.68 fold enrichment (6-mer frequency, TF over GST control) with GABPA; 1.64 fold enrichment (6-mer frequency, TF over GST control) in the test with ERG; 1.52 fold enrichment (6-mer frequency, TF over GST control) with ELF1; 1.58 fold enrichment (6-mer frequency, TF over GST control) with EHF. Besides, the binding signal is 1.43 fold enrichment (6-mer frequency, TF over GST control) with SPI1; 1.54 fold enrichment (6-mer frequency, TF over GST control) with SPIB; 1.6 fold enrichment (6-mer frequency, TF over GST control) in the test with ELK3.

As for TAGTAT, the binding signal with FLI1 is 1.25 fold enrichment (6-mer frequency, TF over GST control); in the test with ELK1 it was 1.34 fold enrichment (6-mer frequency, TF over GST control); with GABPA, 1.28 fold enrichment (6-mer frequency, TF over GST control); with ERG it was 1.23 fold enrichment (6-mer frequency, TF over GST control); with ELF1, 1.29 fold enrichment (6-mer frequency, TF over GST control); in the test with EHF, 1.38 fold enrichment (6-mer frequency, TF over GST control). Moreover, the binding signal is 1.23 fold enrichment (6-mer frequency, TF over GST control) with SPI1; 1.33 fold enrichment (6-mer frequency, TF over GST control) in the test with SPIB; 1.15 fold enrichment (6-mer frequency, TF over GST control) with ELK3.
